# Source: PubChem BioAssay (EPA / NIEHS)
# Calls of active or inactive are those of the source. Rule for the calls: active = hit-call score of the fitted dose curve at least 0.9, where 1 is the maximum; inactive = score below 0.9.
# Target: Transcriptional activator Myb (Homo sapiens) (UniProt P10242)
# Experiment: ATG_Myb_CIS: Attagene CIS-FACTORIAL HepG2 Assay for human Myeloblastosis (Myb) Proto-Oncogene Transcription Factor (AID 2282986)
# Details: HepG2 Attagene CIS-FACTORIAL Myb reporter transcription; actives raise or lower the signal
# Method: ATG_CIS is a cell-based, multiplexed-readout assay that uses HepG2, a human liver cell line, with measurements taken at 24 hours after chemical dosing in a 24-well plate.ATG_Myb_CIS is one of 52 assay component(s) measured or calculated from the ATG_CIS assay. It is designed to make measurements of mRNA induction, a form of inducible reporter, as detected with fluorescence intensity signals by Reverse transcription polymerase chain reaction (RT-PCR) and Capillary electrophoresis technology.Data from the assay component ATG_Myb_CIS was analyzed into 1 assay endpoint. This assay endpoint, ATG_Myb_CIS, was analyzed with bidirectional fitting relative to DMSO as the negative control and baseline of activity. Using a type of inducible reporter, measures of mRNA for gain or loss-of-signal activity can be used to understand the reporter gene at the transcription factor-level as they relate to the gene MYB. Furthermore, this assay endpoint can be referred to as a primary readout, because this assay has produced multiple assay endpoints where this one serves a reporter gene function. To generalize the intended target to other relatable targets, this assay endpoint is annotated to the dna binding intended target family, where the subfamily is MYB proteins.
# Human liver HepG2 cells are transiently transfected with multiple reporter transcription units (MRTUs) in 6-well plates using FuGene 6 reagent (Roche; 3 ml FuGene/1 mg DNA). The MRTU constructs are regulated by a cis-regulating element (promoter). […] A major difference between the CIS and TRANS system is that in CIS activities of endogenous TFs are measured, whereas the TRANS assay evaluates changes in activities of exogenous, chimeric NR-Gal4 proteins. […] At the end of 24 hour incubation, total RNA was isolated using TriZol reagent (Invitrogen). The isolated RNA is then reverse-transcribed using oligo(dT) primer and Mo-MLV reverse transcriptase (Invitrogen) with DNAse I (Ambion) treatment for 30 min. The one-tenth of the produced cDNA was amplified by PCR using Taq DNA polymerase (Invitrogen) and two reporter sequence-specific primers. The PCR products were fluorescently labeled by primer extension with 6-arboxyfluorescein (6-FAM) 5'-labeled reporter sequence-specific primer (2 min at 95 C, 20 s at 68 C and 10 min at 72 C) and these products were digested with 5U of HpaI (New England Biolabs) for 2h at 37 C. The fragments were purified using Qiaquick PCR columns (Qiagen), analyzed on an ABI 3130xL genetic analyzer (Applied Biosystems) with peak positions identified by using a set of X-rhodamine (ROX)-labeled MapMarker1000 molecular weight standards (BioVentures). The raw capillary electrophoresis data was processed using Attagraph software (Attagene).
# Sequence of Transcriptional activator Myb (Homo sapiens) (P10242 whole entry, looked up): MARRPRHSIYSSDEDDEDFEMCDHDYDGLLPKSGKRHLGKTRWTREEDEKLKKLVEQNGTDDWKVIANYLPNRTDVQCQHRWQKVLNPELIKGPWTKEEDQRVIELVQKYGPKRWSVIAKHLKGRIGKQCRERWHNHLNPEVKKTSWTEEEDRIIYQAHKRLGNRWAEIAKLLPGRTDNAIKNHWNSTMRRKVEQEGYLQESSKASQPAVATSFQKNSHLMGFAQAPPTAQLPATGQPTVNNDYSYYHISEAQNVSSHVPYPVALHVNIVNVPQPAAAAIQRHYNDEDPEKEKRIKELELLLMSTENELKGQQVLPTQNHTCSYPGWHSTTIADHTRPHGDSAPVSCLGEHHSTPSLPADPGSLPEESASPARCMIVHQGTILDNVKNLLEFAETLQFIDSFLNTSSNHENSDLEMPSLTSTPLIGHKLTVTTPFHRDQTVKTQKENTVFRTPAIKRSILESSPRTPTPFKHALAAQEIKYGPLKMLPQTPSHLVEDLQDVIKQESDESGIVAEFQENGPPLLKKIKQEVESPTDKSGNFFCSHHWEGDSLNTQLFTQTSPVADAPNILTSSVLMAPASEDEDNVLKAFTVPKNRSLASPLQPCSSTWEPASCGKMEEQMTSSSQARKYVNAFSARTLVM
Compound,outcome,AC50
CCOCN(C(=O)CS(=O)(=O)O)c1c(C)cccc1CC,inactive,
O=C(O)CCC(F)(F)C(F)(F)C(F)(F)F,inactive,
NS(=O)(=O)C(F)(F)C(F)(F)C(F)(F)C(F)(F)C(F)(F)C(F)(F)F,inactive,
NCC(F)(F)C(F)(F)C(F)(F)C(F)(F)C(F)(F)C(F)(F)F,inactive,
N#Cc1ccccc1O,inactive,
OCC(O)CC(F)(F)C(F)(F)C(F)(F)C(F)(F)F (stereo not given),inactive,
OCC1CCCO1 (stereo not given),inactive,
Cc1ccc(S(=O)(=O)C(I)I)cc1,,17.4 µM (active)
CC1CCCCC1,inactive,
CCC/C=C/CO,inactive,
CCN=C1C=CC(=C(c2ccc(N(CC)CC)cc2)c2ccc(N(CC)CC)cc2)c2ccccc21,inactive,
CCCCCC/C=C/CCCCCCCC(=O)O,inactive,
CSc1ccc(O)cc1C,inactive,
F[Si-2](F)(F)(F)(F)F,inactive,
O=S(=O)(OCC(F)(F)F)C(F)(F)C(F)(F)C(F)(F)C(F)(F)F,inactive,
Cc1ccc(O)cn1,inactive,
CCC(=O)OC(C)c1ccccc1 (stereo not given),inactive,
COCCC(=O)OC,inactive,
CCCCCCCCCCCCC[N+](C)(C)Cc1ccccc1,inactive,
C=CC(=O)OCC(F)(F)C(F)(F)C(F)(F)COC(=O)C=C,inactive,

Compound,outcome,AC50
CCN(CC)c1ccc(C=O)c(O)c1,inactive,
FC(F)(F)C(F)(F)C(F)(F)C(F)(F)C(F)(F)C(F)(F)C(F)(F)CCI,inactive,
CCCCOC(=O)C(C)O (stereo not given),inactive,
CC(C)Nc1ccc(NC(C)C)c2c1C(=O)c1ccccc1C2=O,inactive,
CC(C)OC(=O)COc1ccc(Cl)cc1Cl,inactive,
Brc1ccccn1,inactive,
CCc1cccc(C)c1N(C(=O)C(=O)O)C(C)COC (stereo not given),inactive,
CC(C)CCCC(C)CCO (stereo not given),inactive,
OCC(F)(F)C(F)(F)C(F)(F)C(F)(F)C(F)(F)C(F)(F)CO,inactive,
O=S(=O)(O)CCC(F)(F)C(F)(F)C(F)(F)C(F)(F)F,inactive,
CCN(CCO)S(=O)(=O)C(F)(F)C(F)(F)C(F)(F)C(F)(F)C(F)(F)C(F)(F)C(F)(F)C(F)(F)F,inactive,
C[Si](C)O[Si](C)C,inactive,
CCn1c2ccccc2c2ccccc21,inactive,
OCCCCC(F)(F)C(F)(F)C(F)(F)C(F)(F)F,inactive,
CCCC(=O)OCC(COC(=O)CCC)OC(=O)CCC,inactive,
COc1ccccc1C=O,inactive,
CN(N=O)C(=O)N[C@@H]1[C@@H](O)[C@H](O)[C@@H](CO)O[C@@H]1O,inactive,
C=CC(=O)OCC(F)(F)C(F)(F)C(F)(F)C(F)(F)C(F)(F)C(F)(F)C(F)(F)C(F)F,inactive,
C[Si](Cl)(Cl)CCC(F)(F)C(F)(F)C(F)(F)C(F)(F)C(F)(F)C(F)(F)F,inactive,
N#CCCOCCC#N,inactive,
